GSH bead fluor: compound fluoresces at 488/530 nm on GSH beads. GSH beads flow cytometry, compound fluorescence 488/530 nm; hits give high values. fluorescence (KMESF) at 10 µM. actives 0.25% (n = 190,000). AID 1776; in the data active means fluorescence above about 89;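 further: glutathione beads carrying GST-tagged Bcl family fusion proteins plus one bare bead set; values are compound well signal with DMSO vehicle wells as background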
RGS8-Gao reg: modulates binding of RGS8 to human Galphao; multiplexed bead flow cytometry; actives lie on both sides; response (percent of control binding), % at 10 µM; actives 0.34% (n = 220,000); AID 1423; in the data active means response below about 60% or above about 140%; inactive means in between;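 further: Galphao activated as the GDP aluminium fluoride complex binding bead-coupled RGS8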
Target sequence (P09471 whole entry, looked up): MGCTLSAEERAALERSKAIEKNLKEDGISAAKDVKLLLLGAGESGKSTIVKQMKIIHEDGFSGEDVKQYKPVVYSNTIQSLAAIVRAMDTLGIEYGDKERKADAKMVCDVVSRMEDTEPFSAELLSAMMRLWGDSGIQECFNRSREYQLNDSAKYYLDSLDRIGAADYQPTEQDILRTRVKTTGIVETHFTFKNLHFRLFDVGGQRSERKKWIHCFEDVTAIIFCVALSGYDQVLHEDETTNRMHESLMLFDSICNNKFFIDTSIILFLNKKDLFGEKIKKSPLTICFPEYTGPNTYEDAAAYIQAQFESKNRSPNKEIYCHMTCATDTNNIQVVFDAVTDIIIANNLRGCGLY
RGS16-Gao: regulators of human RGS16-Galphao interaction | actives 0.38% (n = 220,000) | O15492+P09471 | bead-based flow cytometry RGS16-Galphao binding, fluorescence; actives lie on both sides | binding response (% of control), % at 10 µM;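 further: Galphao activated by GDP with aluminum fluoride before binding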
RGS7-Gao: modulates binding of RGS7 to human Galphao. P09471. binding response (% of control), % at 10 µM. AID 1439. actives 0.35% (n = 220,000). Multiplexed bead flow cytometry; actives lie on both sides; in the data active means binding response below about 49% or above about 150%; inconclusive means no clear call, values can overlap the other calls; inactive means in between;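 further: fluorescent Galphao held in activated GDP-AlF4 state binding bead-coupled RGS7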
Avidin bead fluor: compound fluoresces at 488/530 nm on avidin beads; compound fluorescence 488/530 nm, flow cytometry; hits give high values; fluorescence (KMESF) at 10 µM; actives 0.38% (n = 220,000); in the data active means fluorescence above about 47
RGS4-Gao reg: modulates binding of RGS4 to human Galphao | P09471 | Multiplexed bead flow cytometry; actives lie on both sides | binding response (% of control), % at 10 µM | actives 0.33% (n = 220,000) | AID 1415; in the data active means binding response below about 49% or above about 150%; inactive means in between;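 further: fluorescent Galphao activated with aluminum fluoride binding bead-coupled RGS4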
RGS4-Gao HTS: regulators of human RGS4-Galphao interaction | shares compounds with RGS16-Gao | RGS4–Galpha-o binding response, % at 10 µM | actives 99% (n = 1,600) | multiplexed bead flow cytometry, RGS–Galpha-o binding;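 further: fluorescently labeled Galpha-o bound to GDP with aluminium fluoride binding biotinylated RGS beads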
Biotin-avidin: biotin-avidin bead binding disruption counter-screen. shares compounds with RGS16-Gao. 1,700 tested, under 10 active. streptavidin beads, fluorescein-biotin binding, flow cytometry. AID 1783. inhibition, % at 10 µM;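 active means inhibition above 50%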;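 further: median green fluorescence of gated singlet beads compared with DMSO control wells; 0% = DMSO wells and 100% = complete loss of bead fluorescence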
RGS8-Gao single: confirmation of regulators of human RGS8-Galphao interaction; shares compounds with RGS16-Gao; bead-based flow cytometry RGS8-Galphao binding, fluorescence; actives lie on both sides; binding response (% of control), % at 10 µM; actives 3% (n = 1,700); in the data active means binding response below about 72% or above about 130%; inactive means in between;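 further: Galphao activated as GDP AlF4 complex before binding bead RGS8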
RGS7-Gao confirm: confirmation of regulators of human RGS7-Galphao interaction; shares compounds with RGS16-Gao; bead-based flow cytometry RGS7-Galphao binding; actives lie on both sides; response (percent of control binding), % at 10 µM; AID 1837; actives 7.8% (n = 1,700); in the data active means response below about 75% or above about 130%; inactive means in between;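 further: fluorescent Galphao activated with GDP and aluminum fluoride binding bead-coupled RGS7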
RGS16-Gao single: RGS16-Galphao interaction regulation, single point confirmation; shares compounds with RGS16-Gao; bead-based flow cytometry, RGS16-Galphao binding; actives lie on both sides; response (% of control binding), % at 10 µM; actives 4% (n = 1,700); AID 1838; in the data active means response below about 74% or above about 130%; inactive means in between;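 further: Galphao activated as the GDP aluminium fluoride complex binding bead-coupled RGS16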
RGS4-Gao single: RGS4-Galphao interaction regulation, single point confirmation. actives 4% (n = 1,700). binding response (% of control), % at 10 µM. shares compounds with RGS16-Gao. RGS4-Galphao binding, multiplexed bead flow cytometry; actives lie on both sides; in the data active means binding response below about 74% or above about 130%; inactive means in between
RGS19-Gao conf: RGS19-Galphao interaction regulation, single point confirmation | bead-based flow cytometry RGS19-Galphao binding; actives lie on both sides | actives 5% (n = 1,700) | response (percent of control binding), % at 10 µM | shares compounds with RGS16-Gao; in the data active means response below about 50% or above about 160%; inactive means in between;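 further: 100% = no compound control and 0% = blank background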
Target sequence (P09471 whole entry, looked up): as above
Target sequence (P49795 whole entry, looked up): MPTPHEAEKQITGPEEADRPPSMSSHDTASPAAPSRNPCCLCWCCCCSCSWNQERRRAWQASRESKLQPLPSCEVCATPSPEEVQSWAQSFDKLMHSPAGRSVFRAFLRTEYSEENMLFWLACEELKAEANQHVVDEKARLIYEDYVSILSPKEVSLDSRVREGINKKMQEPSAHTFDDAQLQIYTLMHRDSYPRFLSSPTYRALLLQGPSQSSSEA
An asterisk follows results filed as active; [ ] = dose if it differs, or a comment. A selection: hits, their analogues and other compounds. The true share with any hit is near 1.2%. Unless noted, how the calls were made is not given here.

Screening COc1cc(NC(=O)CN2C(=O)NC(C)(c3ccc4ccccc4c3)C2=O)c(C)cc1[N+](=O)[O-] (stereo not given) returned GSH bead fluor 9, RGS8-Gao reg 108.6, RGS16-Gao 110.7, RGS7-Gao 107.7, Avidin bead fluor 5 and RGS4-Gao reg 111.7.
For COC(OC)c1ccnc(-c2ccc(OC(=O)c3ccccc3)cc2)n1 the results were GSH bead fluor 10, RGS8-Gao reg 90.1, RGS16-Gao 89.3, RGS7-Gao inconclusive, Avidin bead fluor 10 and RGS4-Gao reg 87.9.
`COCCn1c(C)cc(/C=C2/SC(=O)N(C(C)C(=O)OC)C2=O)c1C` (stereo not given) gave RGS8-Gao reg 107.1, RGS16-Gao 224.9*[activator], RGS7-Gao inconclusive, Avidin bead fluor 129*, RGS4-Gao reg 221.6*[activator], Biotin-avidin 1.3, RGS8-Gao single 100.2, RGS7-Gao confirm 96.5, RGS16-Gao single 97.2, RGS4-Gao single 97.5 and RGS19-Gao conf 90.9.
O=C(Cn1cc2c(n1)CCCCC2)Nc1ccccc1Br was read as RGS8-Gao reg 28.1*, RGS16-Gao 14.0*, RGS7-Gao inconclusive, Avidin bead fluor 1, RGS4-Gao reg 24.7*, Biotin-avidin 1.5, RGS8-Gao single 98.3, RGS7-Gao confirm 98.5, RGS16-Gao single 96.1, RGS4-Gao single 97.9 and RGS19-Gao conf 90.3.
`COc1ccccc1OCC(=O)Nc1ccc(C(N)=O)cc1` gave GSH bead fluor 20, RGS8-Gao reg 98.4, RGS16-Gao 100.6, RGS7-Gao 97.9, Avidin bead fluor 13 and RGS4-Gao reg 102.8.
For O=C(c1ccco1)N1CCN(c2ccc([N+](=O)[O-])c(N3CCOCC3)c2)CC1 the results were GSH bead fluor 13, RGS8-Gao reg 51.3*, RGS16-Gao 50.5, RGS7-Gao 30.9*, Avidin bead fluor 4, RGS4-Gao reg 42.8*, Biotin-avidin -1.8, RGS8-Gao single 100.1, RGS7-Gao confirm 61.0*, RGS16-Gao single 82.6, RGS4-Gao single 77.3 and RGS19-Gao conf 65.9.
Screening CC1=CC(C)(C)N=C(NC#N)N1 returned GSH bead fluor 46, RGS8-Gao reg 60.2, RGS16-Gao 77.2, RGS7-Gao 44.3*, Avidin bead fluor -2, RGS4-Gao reg 42.3*, Biotin-avidin -0.2, RGS8-Gao single 98.7, RGS7-Gao confirm 93.3, RGS16-Gao single 97.4, RGS4-Gao single 97.0 and RGS19-Gao conf 102.3.
CCCCC(=O)N(c1ccc(C(=O)O)cc1)c1nc(-c2ccc(Cl)cc2)c(CC)s1 was read as GSH bead fluor 10, RGS8-Gao reg 101.1, RGS16-Gao 106.2, RGS7-Gao 106.9, Avidin bead fluor 6 and RGS4-Gao reg 105.1.
`NC(=O)NC(=O)COC(=O)c1cccc(S(=O)(=O)N2CCCCCC2)c1` gave RGS8-Gao reg 96.3, RGS16-Gao 95.3, RGS7-Gao inconclusive, Avidin bead fluor 13 and RGS4-Gao reg 97.9.
Screening COc1ccc(C(=S)N2CCC(C(N)=O)CC2)cc1Br returned GSH bead fluor 14, RGS8-Gao reg 99.3, RGS16-Gao 96.9, RGS7-Gao inconclusive, Avidin bead fluor 8 and RGS4-Gao reg 102.2.
For COc1ccccc1C(=O)NN1C(=O)/C(=C/c2cccn2C)SC1=S the results were Avidin bead fluor 95*, Biotin-avidin -0.8, RGS8-Gao single 103.6, RGS7-Gao confirm 103.9, RGS16-Gao single 104.5, RGS4-Gao single 102.0 and RGS19-Gao conf 100.7.
For CCN=c1scc(C)n1/N=C/c1ccc(O)c(O)c1O the results were GSH bead fluor 26, RGS8-Gao reg 58.7*, RGS16-Gao 55.1, RGS7-Gao 64.8, Avidin bead fluor 4, RGS4-Gao reg 80.3, RGS4-Gao HTS 80.3*, Biotin-avidin 0.7, RGS8-Gao single 66.8*, RGS7-Gao confirm 63.8*, RGS16-Gao single 63.6*, RGS4-Gao single 78.2 and RGS19-Gao conf 46.9*.
For CCN(C(=O)COC(=O)/C=C/c1ccc(S(=O)(=O)N2CCc3ccccc32)cc1)C1CCS(=O)(=O)C1 (stereo not given) the results were GSH bead fluor 14, RGS8-Gao reg 102.4, RGS16-Gao 101.2, RGS7-Gao 103.3, Avidin bead fluor 10 and RGS4-Gao reg 102.7.
`O=C(c1cccnc1Nc1ccc2c(c1)CCC2)N1CCOCC1` gave GSH bead fluor 16, RGS8-Gao reg 8.5*, RGS16-Gao -1.9*, RGS7-Gao -1.2*, Avidin bead fluor -3, RGS4-Gao reg -3.1*, Biotin-avidin -1.6, RGS8-Gao single 101.2, RGS7-Gao confirm 96.5, RGS16-Gao single 101.6, RGS4-Gao single 101.4 and RGS19-Gao conf 101.3.
`N=C1c2ccccc2CN1NC(=O)c1cccc(S(=O)(=O)N2CCOCC2)c1` gave GSH bead fluor 12, RGS8-Gao reg 126.5, RGS16-Gao 236.3*[activator], RGS7-Gao 113.9, Avidin bead fluor 10, RGS4-Gao reg 115.8, RGS4-Gao HTS 115.8*, Biotin-avidin 2.0, RGS8-Gao single 108.4, RGS7-Gao confirm 165.5*[activator], RGS16-Gao single 125.7*[activator], RGS4-Gao single 127.0*[activator] and RGS19-Gao conf 323.9*[activator].
`CC(=O)C12C3C4C(C5C1C3C5(Br)C41OCCO1)C21OCCO1` (stereo not given) gave GSH bead fluor 8, RGS8-Gao reg 86.5, RGS16-Gao 22.5*, RGS7-Gao 89.9, Avidin bead fluor 7, RGS4-Gao reg 92.9, RGS4-Gao HTS 92.9*, Biotin-avidin -2.0, RGS8-Gao single 112.4, RGS7-Gao confirm 117.1, RGS16-Gao single 112.2, RGS4-Gao single 112.6 and RGS19-Gao conf 99.0.

Assay outcomes (PubChem)
